GALK inh = qHTS Assay for Inhibitors of Human Galactokinase (GALK) | P51570 | Purified GALK, Kinase-Glo residual ATP luminescence | Potency, µM (titrated, usually from 57.5 µM), without a hit: at the highest dose activity change, negative = inhibition, hits mostly inhibitors | 270,000 tested, 0.007% active | AID 1868, 2009; also: potency is read from the fitted curve at half-maximal effect; % is scaled to controls: 0 for no effect and ±100 for the full control effect
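Kinase-Glo Plus luminescence measured ATP left after a 1 h room-temperature reaction. The reaction used 5 nM GALK, 100 uM galactose and 35 uM ATP at pH 8.0 (20 mM HEPES, 5 mM MgCl2, 60 mM NaCl, 1 mM DTT, 0.01% BSA).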
USP2a inh = qHTS Assay for Inhibitors of Ubiquitin-specific Protease USP2a Using CHOP2 as the Reporter | Ubiquitin carboxyl-terminal hydrolase 2 (Homo sapiens), O75604 | USP2 core, Ub-CHOP2 coupled fluorogenic reporter, 485/531 | Potency, µM (doses to about 38.3 µM), for inactives: top-dose activity change, negative = inhibition, most hits filed as inhibitors | 330,000 tested, 0.01% active | AID 463254, 2010;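 also: potency is read from the fitted curve at half-maximal effect; plate controls were DMSO wells for no effect and full inhibition by NEM control for full effect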
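Cell-free coupled assay: 10nM USP2 core preincubated 30min RT with compound in Tris-HCl pH 8.0/CaCl2/CHAPS buffer, then 25nM Ub-CHOP2 and 25nM reporter substrate; fluorescence (Ex 485/Em 531) read after 60min RT, normalized to NEM inhibition, concentration-response curves fitted.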
Eya2 phos inh = qHTS Assay for Inhibitors of the Phosphatase Activity of Eya2; Potency, µM (series often up to 76.9 µM), for the others: at the top dose activity, negative = inhibition, hits mostly inhibitors; recombinant Eya2, OMFP fluorescence dephosphorylation (OMFP is methylfluorescein phosphate); 330,000 tested, 0.006% active; AID 488837, 2010; Protein phosphatase EYA2 (Homo sapiens), O00167; also: potency is read from the fitted curve at half-maximal effect; % is scaled to controls: 0 for no effect and ±100 for the full control effect
Target sequence (O00167 whole entry, looked up): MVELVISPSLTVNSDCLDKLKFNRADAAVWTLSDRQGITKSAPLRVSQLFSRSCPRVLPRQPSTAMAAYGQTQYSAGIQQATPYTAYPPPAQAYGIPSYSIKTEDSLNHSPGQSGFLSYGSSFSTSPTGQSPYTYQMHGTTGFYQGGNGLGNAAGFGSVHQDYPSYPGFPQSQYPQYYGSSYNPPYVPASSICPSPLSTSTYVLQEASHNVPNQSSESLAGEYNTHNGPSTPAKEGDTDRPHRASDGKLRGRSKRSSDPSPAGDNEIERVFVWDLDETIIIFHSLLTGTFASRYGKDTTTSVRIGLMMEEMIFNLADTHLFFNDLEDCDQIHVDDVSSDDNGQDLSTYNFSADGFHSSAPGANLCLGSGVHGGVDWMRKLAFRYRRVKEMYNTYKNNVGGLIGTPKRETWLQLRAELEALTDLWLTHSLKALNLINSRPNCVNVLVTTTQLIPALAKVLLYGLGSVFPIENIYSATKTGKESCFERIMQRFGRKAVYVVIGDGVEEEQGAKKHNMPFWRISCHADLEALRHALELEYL
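Eya2 (0.2 uM) preincubated 10 min at ambient with compound, then OMFP substrate added at 50 uM; 10 min reaction in 50 mM HEPES pH 7.5, 50 mM NaCl, 5 uM MgCl2, 0.05% BSA, 1 mM DTT. Fluorescence read at Ex 485/Em 525 nm.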
D1 agonist = Allosteric Agonists of the Human D1 Dopamine Receptor: qHTS; D(1A) dopamine receptor (Homo sapiens), P21728; HEK293 T-REx D1 cells, calcium flux, agonist mode; activation, % at 2 µM; 360,000 tested, 1% active; in the data active = activation above about 30%; also: 0% is about no effect
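Tetracycline-induced HEK293 TREx D1 cells, force-coupled to calcium signalling, were dye-loaded with a no-wash calcium kit. Compound was pin-added after a 10 s baseline. Fluorescence was read kinetically at 1 cycle/s for 180 s, with calcium rises flagged as agonism.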
D1 antagonist = Antagonist of Human D 1 Dopamine Receptor: qHTS; D(1A) dopamine receptor (Homo sapiens), P21728; HEK293 TREx D1 cells, calcium flux, dopamine EC80; stronger effect = lower value; activity change, negative = inhibition, % at 10 µM; 360,000 tested, 3.2% active; AID 504652, 2011; in the data active = activity change below about -30%; also: % is scaled to controls: 0 for no effect and ±100 for the full control effect
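Compound effects on dopamine-evoked calcium signalling were measured in tetracycline-induced HEK293 Trex D1 cells. Dopamine at EC80 followed a 180 s compound pre-read, and fluorescence was tracked kinetically for 180 s more.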
D1 PAM = Potentiators of Human D1 Dopamine Receptor: qHTS. D(1A) dopamine receptor (Homo sapiens), P21728. 360,000 tested, 0.036% active. HEK293 TREx D1 cells, calcium flux, dopamine EC20 potentiation. potentiation, % at 10 µM; in the data active = potentiation above about 30%; also: 0% is about no effect
The depositor's hits bear a star; ? = inconclusive; nt = not tested or not shown; ! = not active in a repeat; [ ] = another dose, or the depositor's remark. Hits are enriched below; roughly 3.9% of the tested compounds scored in any of these assays. Unless noted, calls follow the shape of the dose curve; as a rule, active = well fitted inhibition curve with a large enough effect; inconclusive = small, poorly fitted or top-dose-only effect, or effect the other way; inactive = flat fitted curve, though single readings scatter.

SMILES	GALK inh	USP2a inh	Eya2 phos inh	D1 agonist	D1 antagonist	D1 PAM
CCN(CC)S(=O)(=O)c1cccc(NC(=O)COC(=O)c2n[nH]c(=O)c3ccccc23)c1	15%	-1%	9%	4	-32*	-5
CN(C)c1ccc(NC(=O)Nc2cccc(Cl)c2)cc1	0%	3%	-13%	6	-10	-4
CCOC(=O)CN=C1CC(C)(C)CC2=C1Sc1ncnc(N(C)C)c1N2	0%	11%	11%	7	-42*	-16
CC1(C)CC(=O)c2cc(-c3nc(-c4ccc(Cl)cc4)cs3)c(=O)[nH]c2C1	nt	nt	nt	2	3	0
Cc1cc2nn(-c3ccccc3)nc2cc1NC(=O)COc1ccc(Cl)cc1	nt	nt	nt	1	4	-2
CCCCCCCC(=O)N1c2ccccc2NC(=O)C1CC(=O)Nc1ccc(C(=O)O)cc1 (configuration not stated)	5%	2%	11%	2	9	1
c1ccc(CCn2c(SCc3ccccc3)nnc2-c2ccncc2)cc1	1%	1%	2%	35*	-5	-3
COc1ccc(-c2noc(CCC(=O)NCCCN3CCN(c4ccccc4F)CC3)n2)cc1	0%	-1%	-1%	31*	-56*	-17
COc1c(Cl)cc(Cl)cc1C(=O)Nc1cccc(-c2nc3ccccc3o2)c1C	nt	nt	nt	-1	-6	-2
CCCCOc1ccc(CNC(=O)c2cnc3sc(N4CCOCC4)nn3c2=O)cc1	nt	nt	nt	0	-5	-3
Cc1cc(C(F)(F)F)c2sc(N)nc2n1	1%	1%	6%[15.4 µM]	2	-53*	-6
COc1cc(/C=N/O)ccc1Oc1ccc([N+](=O)[O-])cc1[N+](=O)[O-]	6%	2%	-6%	2	8	6
CCOc1ccc(-c2nonc2NC(=O)c2oc3ccc(Cl)cc3c2C)cc1	nt	nt	nt	1	-32*	3
Fc1ccc(Nc2c3c(nc4nncn24)CCC3)cc1	nt	nt	nt	0	17	-1
O=[N+]([O-])c1ccc(N/N=C/c2c[nH]c3ccccc23)cc1	1%	-2%	1%	81*	-28	-11
COc1ccc(N2CCN(c3ncnc4onc(C)c34)CC2)cc1	nt	nt	nt	21	-36*	-9
CCOC(=O)c1ccc(N2CCN(c3ccccc3OC)CC2)c(NC(=O)Nc2ccc(CC)cc2)c1	nt	nt	nt	-2	22	-1
OC1(c2ccc3c(c2)OCO3)CCN(Cc2ccccn2)CC1	-5%	0%	-15%	1	-40*	-4
COc1ccc(-c2cc(C(F)(F)F)nc(SCC(=O)N3CCC(C)CC3)n2)cc1	nt	nt	nt	0	-5	-6
Cc1nc(CSc2nsc(/C=C/N(C)C)c2C#N)cs1	9%	0%	21%	31*	-10	-8
CCn1c(=O)cc(OCC(=O)Nc2ccccc2Cl)c2ccccc21	nt	nt	nt	1	8	1
CCCCCCCCCC(=O)N1c2ccccc2NC(=O)C1CC(=O)Nc1ccc(C(=O)O)cc1 (configuration not stated)	-1%	1%	-1%	39*	14	-5
O=C(O)Cn1cc(/C=C2/NC(=O)N(c3ccc(Cl)cc3)C2=O)c2ccccc21	-2%	3%	1%	2	-5	0
CCN(CC)S(=O)(=O)c1ccc(NC2CCN(Cc3ccccc3)CC2)nc1	2%	-1%	11%	34*	-38*	-9
CCS(=O)(=O)N1CCc2cc(C(=O)NCc3ccccc3Cl)ccc21	nt	nt	nt	8	-13	-4
SMILES	GALK inh	USP2a inh	Eya2 phos inh	D1 agonist	D1 antagonist	D1 PAM
COc1ccc2[nH]c3c(c2c1)CCN1C(=O)N([C@@H](C)C(=O)NCc2ccc(F)cc2)C(=O)[C@]31C	nt	0%	-6%	1	0	10
COc1cc(OC)cc(-c2nnc(SCc3c(F)cccc3Cl)o2)c1	-2%	1%	-1%	12	-33*	-10
Cc1ccc(C)c(NC(=S)NCc2ccccc2)c1	0%	-2%	-8%	2	-36*	-8
CC(Sc1nncn1C)C(=O)Nc1ccc(N2CCCCC2)cc1 (configuration not stated)	nt	1%	2%	2	-35*	0
CN(C1CCCCC1)S(=O)(=O)c1ccc2c(c1)c(=O)c(C(=O)NCCc1ccccc1)cn2C	nt	nt	nt	2	-7	10
CCOC(=O)c1ccccc1NC(=O)C1CC(=O)N(C2CCCCC2)C1 (configuration not stated)	-2%	-6%	-18%	7	17	2
Cc1ccc(C)c(CN2CCC(CNC(=O)Nc3ccc(Cl)cc3)CC2)c1	2%	-3%	6%	23	-33*	-21
COc1cc(CCC(=O)OCC(=O)Nc2ccc(F)cc2F)cc(OC)c1OC	0%	-1%	-2%	16	-48*	-2
CCc1cc(=O)[nH]c(SCC(=O)NCc2ccc3c(c2)OCO3)n1	nt	2%	15%	0	-17	-1
CC(C)CN(CCNC(=O)c1cc(-c2cccs2)nc2ccccc12)CC(C)C	nt	nt	nt	-1	-25	1
O=C1c2cccc3c([N+](=O)[O-])ccc(c23)C(=O)N1O	1%	1%	8%	3	-8	3
COC(=O)C(/C=N/OCc1ccc([N+](=O)[O-])cc1)NC(=O)c1cccc(Cl)c1 (configuration not stated)	-3%	2%	16%	41*	-5	-10
COC(/C=C/Nc1ccc(Cl)cc1)=C(C#N)C#N	2%	-1%	-1%	4	-31*	-7
CCc1nc(SCC(=O)Nc2ccc3c(c2)OCCO3)c2oc3ccccc3c2n1	-2%	0%	-1%	2	-34*	5
CC1C2CC(C(CN(C)C)/C2=N/O)C1(C)C (configuration not stated)	2%	0%	24%	2	-51*	-5
CCc1nnc(NC(=O)CSc2nccn2Cc2ccc(F)cc2)s1	nt	nt	nt	5	-11	0
